15 sequences from article PMC3218832 can be followed below.

Among the targets are RELARELA (p65 homodimer) (Homo sapiens, UniProt Q04206 1-307); p50p50 homodimer (Homo sapiens, UniProt P19838 7-356); RELB subunit;p50 subunit (Homo sapiens;Homo sapiens, UniProt Q01201;P19838 120-401;7-356).
Holding throughout (assay): protein binding microarray; high values mean tight binding
Details in all cases: dsDNA, one strand shown

The target in another assay is T1, p52p52 homodimer (Homo sapiens, UniProt Q00653 4-332).
T1 sequence: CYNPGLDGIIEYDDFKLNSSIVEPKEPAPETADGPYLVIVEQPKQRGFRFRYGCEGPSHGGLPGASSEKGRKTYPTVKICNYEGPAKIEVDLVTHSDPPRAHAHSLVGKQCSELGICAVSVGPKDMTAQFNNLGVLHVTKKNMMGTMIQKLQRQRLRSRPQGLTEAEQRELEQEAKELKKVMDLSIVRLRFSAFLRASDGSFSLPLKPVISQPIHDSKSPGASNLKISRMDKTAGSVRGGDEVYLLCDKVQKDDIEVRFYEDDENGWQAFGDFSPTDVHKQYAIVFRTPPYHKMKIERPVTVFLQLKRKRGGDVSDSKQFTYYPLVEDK

Assay [1] has as its target RELA (p65) subunit of heterodimer;p50 subunit (Homo sapiens;Homo sapiens, UniProt Q04206;P19838 1-307;7-356).
For assay [2], the target named is RELA (p65) subunit of heterodimer;p52 subunit (Homo sapiens;Homo sapiens, UniProt Q04206;Q00653 1-307;4-332).
In the next assay the target is T2, RELB subunit;p52 subunit (Homo sapiens;Homo sapiens, UniProt Q01201;Q00653 120-401;4-332).
T2 sequence 1: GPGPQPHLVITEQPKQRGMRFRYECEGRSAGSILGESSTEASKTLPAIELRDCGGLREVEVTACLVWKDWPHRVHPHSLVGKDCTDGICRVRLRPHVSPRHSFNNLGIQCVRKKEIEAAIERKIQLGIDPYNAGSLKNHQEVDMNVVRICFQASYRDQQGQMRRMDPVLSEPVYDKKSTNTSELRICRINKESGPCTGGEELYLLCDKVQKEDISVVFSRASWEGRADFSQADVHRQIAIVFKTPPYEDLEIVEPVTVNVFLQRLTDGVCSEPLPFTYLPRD
T2 sequence 2: T1 sequence

Assay [3] deals with C-Rel subunit;p50 subunit (Homo sapiens;Homo sapiens, UniProt Q04864;P19838 1-285;7-356).
Assay [4] deals with T3, C-Rel subunit;p52 subunit (Homo sapiens;Homo sapiens, UniProt Q04864;Q00653 1-285;4-332).
T3 sequence 1: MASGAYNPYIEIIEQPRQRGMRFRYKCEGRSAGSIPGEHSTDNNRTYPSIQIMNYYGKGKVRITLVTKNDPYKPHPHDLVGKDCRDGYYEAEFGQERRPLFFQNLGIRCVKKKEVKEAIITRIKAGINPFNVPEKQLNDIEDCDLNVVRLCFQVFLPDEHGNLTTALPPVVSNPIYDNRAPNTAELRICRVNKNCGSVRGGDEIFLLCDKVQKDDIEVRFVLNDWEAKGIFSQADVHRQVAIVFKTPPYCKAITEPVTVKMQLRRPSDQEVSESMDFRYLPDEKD
T3 sequence 2: T1 sequence

Sequence of RELA (p65) subunit of heterodimer;p50 subunit (Q04206 1-307, chain 1 of 2): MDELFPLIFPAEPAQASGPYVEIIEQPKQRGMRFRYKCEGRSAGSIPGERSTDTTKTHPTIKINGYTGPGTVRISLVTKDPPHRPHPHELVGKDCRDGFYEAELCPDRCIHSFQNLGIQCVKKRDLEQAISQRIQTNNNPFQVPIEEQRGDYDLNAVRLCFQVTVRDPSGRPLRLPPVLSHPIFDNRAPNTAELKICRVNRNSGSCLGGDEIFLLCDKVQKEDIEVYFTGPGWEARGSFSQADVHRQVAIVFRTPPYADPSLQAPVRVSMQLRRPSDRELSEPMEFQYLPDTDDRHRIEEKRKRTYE
Sequence of RELA (p65) subunit of heterodimer;p50 subunit (P19838 7-356, chain 2 of 2): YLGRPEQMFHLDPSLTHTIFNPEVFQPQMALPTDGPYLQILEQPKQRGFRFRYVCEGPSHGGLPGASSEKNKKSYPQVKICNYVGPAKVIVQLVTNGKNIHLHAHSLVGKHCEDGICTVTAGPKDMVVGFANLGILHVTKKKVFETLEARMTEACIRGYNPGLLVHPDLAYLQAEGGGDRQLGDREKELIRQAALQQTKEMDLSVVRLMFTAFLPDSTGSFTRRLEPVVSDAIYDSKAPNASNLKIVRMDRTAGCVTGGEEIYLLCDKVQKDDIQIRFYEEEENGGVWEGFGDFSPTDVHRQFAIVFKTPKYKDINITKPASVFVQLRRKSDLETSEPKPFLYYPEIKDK
Sequence of RELARELA (p65 homodimer) (Q04206 1-307): as the sequence (Q04206 1-307, chain 1 of 2) above
Sequence of p50p50 homodimer (P19838 7-356): as the sequence (P19838 7-356, chain 2 of 2) above

On to GAAGATGCCCC, for which the binding signal is 0.0529 z-score in the assay with RELARELA (p65 homodimer); 0.407 z-score with p50p50 homodimer; 0.0127 z-score with p52p52 homodimer; 0.599 z-score in assay [1]; 0.186 z-score in [2]; 0.421 z-score in the assay with RELB subunit;p50 subunit. The results for the binding signal (with RELB subunit;p52 subunit; in [3]; in assay [4]) were 0.376 z-score, 0.679 z-score and 0.228 z-score, respectively.
On to GAGGTGGTCCT, for which the binding signal in the assay with RELARELA (p65 homodimer) is -0.284 z-score; with p50p50 homodimer, -0.198 z-score; in the assay with p52p52 homodimer, -0.03 z-score; in assay [1], -0.746 z-score; in assay [2], -0.496 z-score; with RELB subunit;p50 subunit it was -0.46 z-score. The binding signal is -0.352 z-score with RELB subunit;p52 subunit, -1.08 z-score in assay [3] and -0.521 z-score in assay [4].
AGGGACGTCCT: the binding signal was determined as 0.554 z-score with RELARELA (p65 homodimer); 0.528 z-score in the assay with p50p50 homodimer; 1.06 z-score with p52p52 homodimer; 0.549 z-score in assay [1]; 0.923 z-score in assay [2]; 0.448 z-score with RELB subunit;p50 subunit. The binding signal turned out to be 0.709 z-score with RELB subunit;p52 subunit, 0.177 z-score in assay [3] and 0.67 z-score in [4].
For the sequence CGGTACATCCC, the binding signal is 0.722 z-score with RELARELA (p65 homodimer); 0.342 z-score with p50p50 homodimer; 1.69 z-score with p52p52 homodimer; 0.384 z-score in assay [1]; 0.93 z-score in [2]; 0.529 z-score with RELB subunit;p50 subunit. For the same sequence, the binding signal with RELB subunit;p52 subunit was determined as 0.811 z-score; in assay [3], 0.0779 z-score; in [4], 0.879 z-score.
As to GGGTAACCCCT, the binding signal with RELARELA (p65 homodimer) came out at 1.23 z-score; with p50p50 homodimer, 0.71 z-score; with p52p52 homodimer it was 1.97 z-score; in assay [1], 1.42 z-score; in assay [2], 1.8 z-score; with RELB subunit;p50 subunit it was 0.672 z-score. Moreover, the binding signal with RELB subunit;p52 subunit is 1.45 z-score; in assay [3], 0.858 z-score; in assay [4] it was 1.95 z-score.
On to CGGGTTATCCC, for which the binding signal with RELARELA (p65 homodimer) was 1.55 z-score; with p50p50 homodimer, 0.247 z-score; with p52p52 homodimer it was 1.5 z-score; in [1], 0.634 z-score; in assay [2], 0.988 z-score; with RELB subunit;p50 subunit, 0.155 z-score. Besides, the binding signal with RELB subunit;p52 subunit came out at 0.698 z-score; in assay [3], 0.306 z-score; in assay [4] it was 0.791 z-score.
For CGAATCGCCCT, the binding signal with RELARELA (p65 homodimer) was -0.52 z-score; with p50p50 homodimer, -1.41 z-score; with p52p52 homodimer it was -0.603 z-score; in assay [1], -0.694 z-score; in assay [2], -0.649 z-score; with RELB subunit;p50 subunit it was -0.752 z-score. Moreover, the values for the binding signal (in the assay with RELB subunit;p52 subunit; in [3]; in assay [4]) were -0.785 z-score, -0.785 z-score and -0.657 z-score, respectively.
For GAATGGCCCCT, the binding signal with RELARELA (p65 homodimer) was -0.247 z-score; with p50p50 homodimer it was 0.432 z-score; with p52p52 homodimer it was 0 z-score; in assay [1], 0.128 z-score; in [2] it was 0.262 z-score; in the assay with RELB subunit;p50 subunit, 0.27 z-score. For the same sequence, the binding signal was 0.242 z-score in the assay with RELB subunit;p52 subunit, -0.321 z-score in [3] and -0.168 z-score in [4].
With AGAAGTCTCCT, the binding signal with RELARELA (p65 homodimer) is -0.456 z-score; with p50p50 homodimer, -1.85 z-score; with p52p52 homodimer it was -0.738 z-score; in assay [1], -0.94 z-score; in assay [2], -0.879 z-score; in the assay with RELB subunit;p50 subunit it was -0.942 z-score. For the same sequence, the binding signal in the assay with RELB subunit;p52 subunit is -0.985 z-score; in assay [3], -1.36 z-score; in assay [4] it was -0.926 z-score.
On to AAGTTGTTCCT, for which the binding signal with RELARELA (p65 homodimer) was -0.106 z-score; with p50p50 homodimer, -1.19 z-score; in the assay with p52p52 homodimer, -0.438 z-score; in assay [1], -0.58 z-score; in assay [2], -0.753 z-score; in the assay with RELB subunit;p50 subunit, -0.971 z-score. Moreover, the binding signal was -0.787 z-score with RELB subunit;p52 subunit, -0.889 z-score in assay [3] and -0.685 z-score in [4].
AGATTGGTCCT: the binding signal in the assay with RELARELA (p65 homodimer) was -0.38 z-score; in the assay with p50p50 homodimer, -1.15 z-score; with p52p52 homodimer, -0.549 z-score; in [1], -1.18 z-score; in [2], -0.788 z-score; in the assay with RELB subunit;p50 subunit, -0.729 z-score. Besides, the binding signal was -0.656 z-score with RELB subunit;p52 subunit, -1.35 z-score in assay [3] and -0.852 z-score in assay [4].
As for CAGATGACCCC, the binding signal with RELARELA (p65 homodimer) was -0.4 z-score; in the assay with p50p50 homodimer it was -0.382 z-score; with p52p52 homodimer, -0.355 z-score; in [1], -0.422 z-score; in assay [2], -0.386 z-score; with RELB subunit;p50 subunit, -0.204 z-score. In addition, the results for the binding signal (with RELB subunit;p52 subunit; in [3]; in [4]) were -0.302 z-score, -0.754 z-score and -0.39 z-score, respectively.
With CGATTTCCCCT, the binding signal with RELARELA (p65 homodimer) came out at 1.73 z-score; in the assay with p50p50 homodimer, 1.66 z-score; in the assay with p52p52 homodimer it was 2.21 z-score; in assay [1] it was 2.26 z-score; in assay [2], 1.96 z-score; in the assay with RELB subunit;p50 subunit, 2.39 z-score. The values for the binding signal (with RELB subunit;p52 subunit; in [3]; in assay [4]) were 2.23 z-score, 1.83 z-score and 1.81 z-score, respectively.
Take AGAATTTCCCC: the binding signal was 3.09 z-score in the assay with RELARELA (p65 homodimer); 1.24 z-score in the assay with p50p50 homodimer; 2.64 z-score in the assay with p52p52 homodimer; 2.2 z-score in assay [1]; 2.3 z-score in assay [2]; 2.59 z-score in the assay with RELB subunit;p50 subunit. In addition, the binding signal with RELB subunit;p52 subunit came to 2.28 z-score; in [3], 1.85 z-score; in [4], 2.29 z-score.
Take CGGAGAGTCCT: the binding signal with RELARELA (p65 homodimer) is 1 z-score; with p50p50 homodimer it was -1.2 z-score; with p52p52 homodimer, -0.591 z-score; in assay [1], -0.159 z-score; in [2] it was -0.629 z-score; in the assay with RELB subunit;p50 subunit it was -0.808 z-score. Moreover, the binding signal in the assay with RELB subunit;p52 subunit is -0.743 z-score; in [3], -0.482 z-score; in assay [4], -0.448 z-score.
